Shown are actives, neighbours in structure and some others; about 4.7% of the full set was active somewhere.
tim10-1 inh: tim10-1 yeast growth inhibition. inhibition, % at 20 µM. 330,000 compounds, 2.2% hits. S. cerevisiae tim10-1 ts strain growth, BacTiter-Glo, 24 h;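 active = inhibition of at least 40%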;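 note: mutant grown at 25 °C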
PfHsp90 yeast 2: reduces growth (ATP signal) of yeast expressing P. falciparum Hsp90. S. cerevisiae expressing PfHsp90, BacTiter-Glo ATP, 48 h; yeast lacking PDR1 and PDR3 efflux regulators. inhibition, % at 9.4 µM. 310,000 compounds, 0.32% hits;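 active = every replicate shows inhibition above about 80%, whatever the replicate mean, limit read from the data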
tim23-1 inh: inhibits growth of tim23-1 mutant yeast. S. cerevisiae tim23-1 growth, BacTiter-Glo luminescence, 24 h. inhibition, % at 20 µM. 330,000 compounds, 1.3% hits;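 active = growth inhibition of the mutant yeast at or above 50%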;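 note: temperature-sensitive mutant grown at 25 °C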
EBI2 block: blocks human EBI2 receptor beta-arrestin signaling; P32249; EBI2 beta-arrestin recruitment, luminescence, 7a,25-OHC stimulated; inhibition, % at 5 µM; 360,000 compounds, 0.81% hits; in the data active = inhibition above about 38%;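 note: enzyme fragment complementation signal reports receptor beta-arrestin coupling in cells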
Target sequence (P32249 whole entry, looked up, the tested form may be a part): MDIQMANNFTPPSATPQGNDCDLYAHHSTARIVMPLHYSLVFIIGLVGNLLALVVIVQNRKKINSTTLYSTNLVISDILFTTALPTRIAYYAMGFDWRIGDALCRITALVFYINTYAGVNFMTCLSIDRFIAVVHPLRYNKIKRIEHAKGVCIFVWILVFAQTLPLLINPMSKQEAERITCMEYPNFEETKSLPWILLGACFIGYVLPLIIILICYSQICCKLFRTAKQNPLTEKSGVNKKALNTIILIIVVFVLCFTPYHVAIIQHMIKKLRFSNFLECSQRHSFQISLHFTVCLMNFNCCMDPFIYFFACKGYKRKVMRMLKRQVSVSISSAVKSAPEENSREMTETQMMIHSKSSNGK
TIM10 inh: growth inhibitors of TIM10 yeast strain; S. cerevisiae TIM10 strain growth, BacTiter-Glo luminescence, 24 h; 330,000 compounds, 1.4% hits; AID 463195; inhibition, % at 10 µM;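 active = inhibition of 40% or more at the single tested concentration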;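 note: wild-type TIM10 isogenic control strain grown at permissive 25 °C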
SKKanGAS inh: blocks kanamycin growth of S. pyogenes SKKanGAS strain. BacTiter-Glo, 6 h. inhibition, % at 7.5 µM. 300,000 compounds, 1.3% hits;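 active = mean replicate score, as percent of positive control median, at least 50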;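 note: strain carries kanamycin resistance gene driven by streptokinase promoter and grows in 40 µg/ml kanamycin; loss of luminescence reflects streptokinase promoter inhibition or plain growth inhibition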
A number is an active result; i = inactive; nt = not tested or not shown; + = active, no number; ! = not confirmed by another sample.

SMILES	tim10-1 inh	PfHsp90 yeast 2	tim23-1 inh	EBI2 block	TIM10 inh	SKKanGAS inh
COc1ccccc1CNC(=S)Nc1ccc2nc(N3CCN(C)CC3)cc(C)c2c1	i	i	i	i	i	i
COc1ccccc1NC(=O)c1ccc(N2CC3CC(C2)c2cccc(=O)n2C3)c(NC(=O)c2ccncc2)c1 (stereo not drawn)	i	i	i	i	i	i
CCOC(=O)C1CCN(C(=O)Cc2ccc(-c3ccccc3)cc2)CC1	i	i	i	i	i	i
CCN(CC)C(=O)Cn1cc(S(=O)(=O)CC(=O)NC2CCCCC2)c2ccccc21	i	i	i	i	i	i
COc1ccc(N=Nc2ccc3ccccc3c2)c(O)c1	i	i	i	i	i	i
CC(C)CSC1=NSC2=NC(=O)/C(=C\c3coc4ccccc4c3=O)C(=N)N12	i	i	i	i	i	61
Cn1c(N)c(C(=O)COC(=O)c2ccccc2C(=O)c2ccc(Cl)c([N+](=O)[O-])c2)c(=O)n(C)c1=O	i	i	i	48	i	nt
COc1ccc(NC(=O)C(=O)NNC(=O)C(C)Oc2ccc(Cl)cc2Cl)cc1 (stereo not drawn)	i	i	i	i	i	71
COc1ccc(C2=CC3=C(Br)C(=O)C(C)(OC(=O)c4ccco4)C(=O)C3=CO2)cc1 (stereo not drawn)	i	+	i	i	i	i
Cc1c(Cl)cnn1CC(=O)NC1C(=O)N2C(C(=O)O)=C(CSc3nnnn3C)CSC12 (stereo not drawn)	i	i	i	i	i	120.4
CC(/C=C/c1ccc(N(C)C)cc1)=N\N=C1\NC(=O)CC(C(=O)Nc2ccccc2)S1 (stereo not drawn)	i	i	i	i	i	75
Oc1ccc(/C=N/NC(=S)NCc2ccco2)cc1	i	i	i	i	i	i
COc1ccc(C(=O)NC(=S)NNC(=O)c2ccco2)cc1	i	i	i	i	i	53.4
Cc1oc2c(c1C(=O)c1ccc(Cl)cc1)C(=O)C(=O)c1ccccc1-2	nt	nt	nt	i	nt	75
COc1ccc(OCC(=O)OCC(=O)NC2CCCCC2C)cc1 (stereo not drawn)	i	i	i	i	i	nt
O=C(O)C1Nc2c(O)cc(Cl)c([N+](=O)[O-])c2C2C=CCC12 (stereo not drawn)	i	i	i	i	i	i
Cc1ccc(OCC(=O)N2CC(C)OC(C)C2)c([N+](=O)[O-])n1 (stereo not drawn)	i	i	i	i	i	i
CCC(CC)NC(=O)c1oc2ccccc2c1COc1ccccc1	i	i	i	i	i	52
CCc1nc2ccc(C(=O)N3CCN(C)CC3)cn2c1N(CCC(C)C)CCN(C)C	nt	nt	nt	i	nt	nt
O=C(N/N=C/c1ccccc1O)c1cccc(C(F)(F)F)c1	i	i	i	59	i	i
O=S(=O)(N/N=C\c1ccc2c(c1)OCO2)c1ccc(Cl)cc1	i	i	i	i	i	i
COc1ccc2nc(Nc3nc(C)c(C(C)=O)s3)sc2c1	i	i	i	i	i	56
COc1ccc(-c2nc(CS(=O)CC(=O)NCc3ccc(Cl)cc3)c(C)o2)cc1OC (stereo not drawn)	i	i	i	i	i	i
O=C(O)/C=C\C(=O)Nc1cccc(C(=O)Nc2cccc(O)c2)c1	i	i	i	i	i	i
CCOC(=O)C1C(C(=O)OC)=C(C(=O)OC)c2ccccc2N1S(=O)(=O)C(F)(F)F (stereo not drawn)	i	i	i	i	i	nt
SMILES	tim10-1 inh	PfHsp90 yeast 2	tim23-1 inh	EBI2 block	TIM10 inh	SKKanGAS inh
Cc1nn(CCc2nn[nH]n2)c2nc(-c3ccc(C4CCCCC4)cc3)cc(C(F)(F)F)c12	i	nt	i	i	i	103.8
CCN1CCN(c2cc3c(cc2F)c(=O)c(C(=O)O)cn3C2CC2)CC1	i	i	i	i	i	103
CCC(=O)c1ccc(N2CCN(C(=O)c3ccc(Br)cc3)CC2)c(F)c1	i	nt	i	57	i	i
O=C1N/C(=N\N=C\c2cccnc2)SC1Cc1ccc(SC(F)F)cc1 (stereo not drawn)	i	i	i	i	i	92.9
CN1CCN(c2ccc(S(=O)(=O)N3CCOCC3)cc2NC(=O)COc2ccc(C#N)cc2)CC1	nt	i	nt	i	nt	nt
O=C(Nc1cccc2ccccc12)c1cn(-c2ccccc2)nc1-c1cccs1	i	i	i	i	i	i
O=C1[C@@H]2C(c3cccnc3)=NO[C@@H]2C(=O)N1c1ccc(Br)cc1	i	94	i	i	i	i
COc1ccccc1NC(=O)NCCCCc1ccccc1	i	i	i	i	i	50.2
Cc1ccc2cc(CN(c3ccccc3)S(=O)(=O)c3ccccc3)c(=O)[nH]c2c1	i	i	i	i	i	i
CC1CCN(C(=O)N2c3ccccc3Sc3ccccc32)CC1	i	i	i	i	i	54.3
CN(C)S(=O)(=O)c1ccc2nc(NC(=O)c3cccs3)sc2c1	i	i	i	i	i	i
Cc1sc2cc3c(c(C(=O)c4ccccc4)[n+]2c1C)-c1cccc2cccc-3c12	nt	nt	nt	nt	nt	55
Cc1cc(NC(=O)c2ccc3c(c2)OCCO3)ccc1NC(=O)c1cc2ccccc2o1	i	i	i	i	i	53
CC(NC(=O)c1ccc(Br)cc1)c1ccc2c(c1)CCCC2 (stereo not drawn)	i	105	i	i	i	i
O=C(CCc1ccccc1)N1CCN(S(=O)(=O)c2cccs2)CC1	i	i	i	i	i	i
Nc1ccc2nc(-c3ccc(Cl)cc3)[nH]c2c1	i	i	i	i	i	84
CC(=O)Nc1ccc(C(=O)N2CCCCC2c2cc(C(=O)Nc3cccc(C#N)c3)no2)cc1 (stereo not drawn)	nt	nt	nt	i	nt	nt
CCCOc1ccc(N2C(=O)CC(N3CCC(C(=O)OCC)CC3)C2=O)cc1 (stereo not drawn)	i	105	i	i	i	i
Cc1ccc(N2C(=O)CC(N(O)C3CC(=O)N(c4ccc(C)cc4)C3=O)C2=O)cc1 (stereo not drawn)	i	i	i	i	i	i
Cc1nnc(N/N=C/c2cc([N+](=O)[O-])c(N3CCC(C)CC3)cc2N2CCC(C)CC2)n1N	i	nt	i	i	i	i
CC(=NNC(=S)N1CCN(C2CCCCCC2)CC1)c1ccccn1	nt	103	nt	i	nt	nt
COc1ccc(OCC(=O)Nc2ccc(C(=O)Nc3ccccc3C(=O)O)cc2)cc1	i	i	i	i	i	i
COc1cc(-c2nc(-c3ccccc3)c(-c3cc([N+](=O)[O-])ccc3C)[nH]2)cc(OC)c1OC	i	i	i	38	i	i
C[C@@H](C(=O)NCCc1c[nH]c2ccccc12)[C@@H]1C[C@@]1(C)[C@@H](NC(=O)OCc1ccccc1)c1ccccc1	i	i	i	75	i	nt
O=S(=O)(Nc1ccc(-c2csc(-c3ccccc3)n2)cc1)c1ccc(F)cc1	i	nt	i	i	i	98
CC(=O)c1ccc(NC(=O)NC2CC(=O)N(c3ccc4c(c3)OCCO4)C2)cc1 (stereo not drawn)	i	i	i	i	i	i
NC1CCN(c2c(F)cc3c(=O)c(C(=O)O)cn(C4CC4)c3c2Cl)C1 (stereo not drawn)	i	i	i	i	i	73.9
CCC(=O)N1N=C(c2ccccc2)CC1c1ccccc1 (stereo not drawn)	i	i	i	i	i	i
